This passage reports sensor-assay potency score (higher = more potent) results from the OligoGym collection.
Further: reference of the scale not given here.

The target of one assay is GEMIN6. Nature of the assay: pooled miR-30 sensor sort-seq; sequence = guide strand. The settings on record: shRNA.
Regarding TTTGTAAATGTAATCTTGCCAT, the sensor-assay potency score (higher = more potent) is -0.539. Still for that read-out and setting: under TTATACTCATTCTTCTCACTGG stands 0.394. On the same count and under the same terms, under TTCTCTCTTCCAGATCCTCTGG stands -0.645; under TATACTCATTCTTCTCACTGGC, 0.16. The same measure, in the same setting: for AATAAGATCCTGAACACGCGAC the value was -0.339; for ATTCCGGTCACAGACATGCTGC, -1.04.

For another assay, the target named is GFPT2. Described as above. Particulars: shRNA.
Regarding TTCGTGATTATTCCCATCGATC, the sensor-assay potency score (higher = more potent) is -1.22. On the same count and under the same terms, under TTTGTAGTGAAATTCGGTCTTC stands 0.0421; under TTCTCCAGAGTGCACGTCCTGT, -0.972; under TTTGTAAAGTTCTTCATCGAGA, -0.0624.

In the case of TTTAAAACTAACTCTAGTGTTG, the sensor-assay potency score (higher = more potent) is -0.242.

In turn, TTGTCTTTTAAAACTAACTCTA had a sensor-assay potency score (higher = more potent) of -0.437. Same read-out and setting: under TAGTATTGAAAACTGATTCTGG stands 0.341. Regarding ATCACTAGCAAGTTCAACCATC, the sensor-assay potency score (higher = more potent) was -0.789. Still for that read-out and setting: under TTTCTTGACCAGCTGAATGTGT stands -0.609; under TTGACCAGCTGAATGTGTCTTT, 0.14. On the same count and under the same terms, under TTGGTTTCAAAATTCACCCGAC stands 0.408; under TTGACTTCGTGATTATTCCCAT, -0.191.
